Test results as given in PubChem BioAssay (NCI).
The panel holds about 83,000 compounds, 20% with a hit somewhere; the sample as a whole holds those more often.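 Step 1: grow cells in 96-well plates. Step 2: add test compound at a single concentration. Step 3: incubate 48 h. Step 4: record percent growth.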 Unmarked numbers belong to inactive results. The source made the active and inactive calls. Rule for the calls: active = growth percent below 10; inactive = the rest.

Key:
Test in all cases: NCI-60 one-dose screen, 48 h (100 = growth as untreated, 0 = no growth, -100 = all killed)
Conditions in all cases: 10 µM unless noted
SK-MEL-2 melanoma = system: SK-MEL-2 melanoma
EKVX NSCLC = system: EKVX NSCLC
SN12C renal = system: SN12C renal
UO-31 renal = system: UO-31 renal
TK-10 renal = system: TK-10 renal
ACHN renal = system: ACHN renal
CAKI-1 renal = system: CAKI-1 renal
A498 renal = system: A498 renal
CCRF-CEM leukemia = system: CCRF-CEM leukemia
MOLT-4 leukemia = system: MOLT-4 leukemia
SR leukemia = system: SR leukemia
RPMI-8226 leukemia = system: RPMI-8226 leukemia
OVCAR-8 ovarian = system: OVCAR-8 ovarian
OVCAR-5 ovarian = system: OVCAR-5 ovarian
OVCAR-4 ovarian = system: OVCAR-4 ovarian
SK-OV-3 ovarian = system: SK-OV-3 ovarian
IGROV1 ovarian = system: IGROV1 ovarian
OVCAR-3 ovarian = system: OVCAR-3 ovarian
HS 578T breast = system: HS 578T breast
NCI/ADR-RES ovarian = system: NCI/ADR-RES ovarian

SMILES	growth (SK-MEL-2 melanoma)	growth (EKVX NSCLC)	growth (SN12C renal)	growth (UO-31 renal)	growth (TK-10 renal)	growth (ACHN renal)	growth (CAKI-1 renal)	growth (A498 renal)	growth (CCRF-CEM leukemia)	growth (MOLT-4 leukemia)	growth (SR leukemia)	growth (RPMI-8226 leukemia)	growth (OVCAR-8 ovarian)	growth (OVCAR-5 ovarian)	growth (OVCAR-4 ovarian)	growth (SK-OV-3 ovarian)	growth (IGROV1 ovarian)	growth (OVCAR-3 ovarian)	growth (HS 578T breast)	growth (NCI/ADR-RES ovarian)
O=C(N=Nc1c(O)[nH]c2ccc(Cl)cc12)c1ccc2nc(-c3ccccc3)[nH]c2c1	43.4%	92.4%	42%	78.8%	143%	68.4%	89.3%	137%	41.7%	27.3%	15.3%	70.1%	20.8%	106%	38.2%	91%	75.4%	109%	52.3%	90%
CC1(C)CC[C@]2(C(=O)O)CC[C@]3(C)C(=CCC4[C@@]5(C)C[C@@H](O)[C@@H]6OC(c7ccccc7Br)OC[C@@]6(C)C5CC[C@]43C)C2C1 (stereo partly specified)	-1.06% (active)	18.4%	14.9%	15.5%	21%	9.85% (active)	14.6%	23.7%	13.1%	10.5%	12.5%	8.21% (active)	14.7%	36%	33.1%	40.2%	35%	9.3% (active)	31.9%	11.5%
Cc1nc(Nc2ccccn2)sc1C(=O)CC(SCC(=O)Nc1ccc(Cl)cc1)c1ccccc1F (stereo unspecified)	-27.1% (active)	36.5%	-15.1% (active)	30.3%	6.79% (active)	24.6%	15.3%	45.3%	12.4%	23.7%	12.6%	7.34% (active)	-35.8% (active)	-41.2% (active)	42.5%	8.74% (active)	20.4%	-13.5% (active)	4.29% (active)	-18% (active)
COc1ccc(-c2ccc(SCC(=O)NCCc3ccc(S(N)(=O)=O)cc3)nn2)cc1	79.8%	93.9%	87.3%	76.8%	87.9%	89.3%	90.6%	123%	66%	68.2%	63.9%	49.6%	88.8%	102%	77.2%	71.1%	82%	121%	89.8%	100%
C=C1CC[C@@H]2[C@]3(C)COC(c4ccccc4)O[C@@H]3CC[C@@]2(C)[C@@H]1C/C=C1/C(=O)OCC1OC(C)=O (stereo partly specified)	-61.5% (active)	21.8%	-96.9% (active)	-94.1% (active)	-21.2% (active)	-100% (active)	20.6%	129%	-29.3% (active)	-28.7% (active)	-32.8% (active)	-42.4% (active)	-64.9% (active)	-78.5% (active)	0.176% (active)	93.7%	-51.3% (active)	-88.2% (active)	61.5%	-73.1% (active)
COc1ccc(/C=N/NC(=O)Cn2nc(Cc3ccc(OC)cc3)c3onc(C)c3c2=O)cc1	78.9%	61.5%	27.5%	44.6%	79.4%	12.8%	-27.2% (active)	48.1%	75.5%	78.7%	53.4%	53.7%	45%	52.2%	-9.28% (active)	25.9%	77.6%	50.8%	36.3%	40.6%
CC(C)c1sc(NC(=O)c2cc(NC(=O)c3cc(NC(=O)c4cscn4)cn3C)cn2C)nc1C(=O)NCCCN(C)C	-79.4% (active)	27%	19.1%	85%	85.3%	98.7%	91%	113%	1.16% (active)	5.49% (active)	-8.69% (active)	94.5%	2.77% (active)	10.5%	18.7%	-14.5% (active)	13.3%	3.57% (active)	23.3%	103%
Cc1ccc([C@H]2C(C(=O)c3ccc(Cl)cc3)C3(N[C@@H]2c2ccccc2)C(=O)Nc2ccc(Cl)cc23)cc1 (stereo partly specified)	49.9%	59.8%	-1.19% (active)	31.2%	65.7%	38.7%	39.1%	94%	66.3%	3.24% (active)	-3.12% (active)	32.4%	59.3%	67.5%	57.4%	67.4%	50.9%	45.8%	74.4%	54.6%
COc1cc2oc(-c3cccc(C(=O)Nc4ccc(Cl)cc4)c3)cc(=O)c2c(OCCNC(=O)[C@H](CCC(=O)OC(C)(C)C)NC(=O)OC(C)(C)C)c1OC	106%	90.7%	91.9%	74.4%	109%	93.7%	69.4%	113%	95.3%	71.6%	72.9%	78.1%	100%	107%	93%	102%	89.9%	110%	92.6%	91.5%
C#CCOc1ccc(/C=N/Nc2nc(-c3ccc(Cl)cc3)cs2)cc1OC	38%	59.5%	67.7%	52.5%	131%	68.6%	52.6%	69.8%	36.2%	21.7%	22.2%	38.5%	51.7%	86.9%	54.2%	88.2%	88.1%	69.1%	81.1%	46%
COc1cc(CNC(=O)/C=C/c2ccc3c(c2)OCO3)ccc1OCc1cn(-c2ccc([N+](=O)[O-])cc2)nn1	118%	71.5%	82.6%	78.2%	106%	90.5%	64.3%	113%	99.5%	72.4%	69.3%	74.2%	90.5%	97.7%	75.7%	99.3%	107%	108%		86.7%
Cc1ccc(-c2nc(C#N)c(S(=O)(=O)N3CCN(S(=O)(=O)c4ccc(Cl)cc4)CC3)o2)cc1	95.7%	99%	93.4%	97.3%	117%	43.8%	94.1%	107%	13.1%	75.7%	47.3%	97%	82.2%	105%	86.8%	87.2%	95.8%	114%	65.2%	91%
O=C(/C=C/c1ccc(-c2ccccc2)cc1)c1nc2ccccc2n1Cc1ccc(Br)cc1	65.8%	52.3%	77.2%	46.3%	35.3%	32.7%	50.4%	104%	11.1%	-14.4% (active)	2.11% (active)	14.1%	43.9%	74.7%	50%	85.3%	63.6%	45%		47.1%
N#Cc1c(-c2cccc(Cl)c2Cl)cc(-c2c[nH]c3ccccc23)[nH]c1=O	87.7%	53%	53.6%	43.1%	108%	59%	53%	128%	33.1%	41%	42.3%	44.4%	72.5%	83.9%	75.2%	94.4%	71%	86.1%		76.5%
O=c1[nH]n(C(=S)N/N=C/c2ccccc2Cl)c(=O)c2ccccc12	-33% (active)	-35.4% (active)	7.3% (active)	15.6%	25.8%	5.27% (active)	27.5%	38.7%	-11.2% (active)	-1.75% (active)	-13.8% (active)	-1.71% (active)	4.91% (active)	9.48% (active)	33%	23.4%	7.53% (active)	24%		-9.23% (active)
